Potency data for 13 compounds are collected here from PubChem BioAssay (NCATS).

Molecules are shown by their SMILES. Inconclusive results are not listed. Active and inactive are the calls of the source. Unless noted, calls follow the shape of the dose curve; as a rule, active = well fitted curve in the direction sought with a large enough effect; inconclusive = small, poorly fitted or top-dose-only effect, or another doubt; inactive = no such curve, though single readings can be large; an effect the other way counts as inactive or inconclusive.

Assay [1] in a line: qHTS for Inhibitors of the Functional Ribonucleoprotein Complex (vRNP) of Lymphocytic Choriomeningitis Arenaviruses (LCMV): Viability assay - alamar blue signal for LCMV Primary Screen (AID 1347085; calls by dose curve; tested in HEK293 reporter line; also: series mostly up to about 57 µM; nearly all actives have a fitted effect of over 80% in size). Background: qHTS replaces the single test concentration by a dilution series.
For assay [2], the target named is Nucleoprotein (Lymphocytic choriomeningitis virus (strain Armstrong)) (UniProt P09992). The assay is described as follows: qHTS for Inhibitors of the Functional Ribonucleoprotein Complex (vRNP) of Lymphocytic Choriomeningitis Arenaviruses (LCMV): LCMV Primary Screen - GLuc reporter signal (AID 1347086; calls by dose curve; also: series mostly up to about 57 µM; nearly all actives have a fitted effect of over 70% in size).
Sequence of Nucleoprotein (Lymphocytic choriomeningitis virus (strain Armstrong)) (P09992 whole entry, looked up): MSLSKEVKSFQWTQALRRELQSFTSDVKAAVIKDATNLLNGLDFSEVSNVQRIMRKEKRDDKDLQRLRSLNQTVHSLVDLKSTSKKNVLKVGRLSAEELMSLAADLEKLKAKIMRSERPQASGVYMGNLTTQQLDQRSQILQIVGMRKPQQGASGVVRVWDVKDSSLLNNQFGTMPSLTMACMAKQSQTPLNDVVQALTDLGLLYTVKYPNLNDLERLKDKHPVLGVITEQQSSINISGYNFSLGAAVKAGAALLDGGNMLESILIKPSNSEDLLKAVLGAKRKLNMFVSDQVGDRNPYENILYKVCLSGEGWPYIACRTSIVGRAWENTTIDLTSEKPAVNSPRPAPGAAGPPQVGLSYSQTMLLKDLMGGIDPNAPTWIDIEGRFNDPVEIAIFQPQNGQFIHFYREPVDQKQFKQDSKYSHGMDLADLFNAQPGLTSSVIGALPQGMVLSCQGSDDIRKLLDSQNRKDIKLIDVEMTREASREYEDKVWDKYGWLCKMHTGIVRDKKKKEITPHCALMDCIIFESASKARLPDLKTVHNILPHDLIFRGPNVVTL
Assay [3] in a line: qHTS of pediatric cancer cell lines to identify multiple opportunities for drug repurposing: Primary screen for TC32 cells (AID 1347089). Also: nearly all actives have a fitted effect of over 60% in size. Put shortly:
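Luminescent CellTiter-Glo read-out of metabolically active TC32 cells after 48 h compound exposure. Primary: MIPE 11-point, 0.78 nM–46 µM; NPC 8-point, 0.59 nM–46 µM. Confirmatory: 11-point dilutions.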

The nature of assay [4]: qHTS of pediatric cancer cell lines to identify multiple opportunities for drug repurposing: Primary screen for DAOY cells (AID 1347090). Also: series mostly up to about 46 µM; nearly all actives have a fitted effect of over 55% in size. The method, boiled down: (§1)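 Eight- or eleven-point concentration series, 48 h treatment at 37 degrees C in growth media; readout CellTiter-Glo luminescence. Potency and efficacy were taken from the concentration-response curves.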
Assay [5] can be described thus: qHTS of pediatric cancer cell lines to identify multiple opportunities for drug repurposing: Primary screen for SJ-GBM2 cells (AID 1347091). Also: potency is read from the fitted curve at half-maximal effect. Put shortly: as §1
Assay [6] in a line: qHTS of pediatric cancer cell lines to identify multiple opportunities for drug repurposing: Primary screen for SK-N-MC cells (AID 1347093). Also: potency is read from the fitted curve at half-maximal effect. Put shortly: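 Metabolically active cells were quantified by ATP-dependent luminescence (CellTiter-Glo, 15 min at room temperature) following 48 h treatment. Cells had been plated at 500-1,000 per well and settled for 5 h beforehand.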
Assay [7] can be described thus: qHTS of pediatric cancer cell lines to identify multiple opportunities for drug repurposing: Primary screen for BT-37 cells (AID 1347094). Also: potency is read from the fitted curve at half-maximal effect. The method, boiled down:
(§2)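 Primary screen of approved and investigational compounds on cells in growth media at 37 degrees C, 5% CO2. MIPE set at 11-point and NPC set at 8-point dilutions; viability scored by ATP-based luminescence at 48 hours.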

A short description of assay [8]: qHTS of pediatric cancer cell lines to identify multiple opportunities for drug repurposing: Primary screen for NB-EBc1 cells (AID 1347095). Put shortly:
as §2

A short description of assay [9]: qHTS of pediatric cancer cell lines to identify multiple opportunities for drug repurposing: Primary screen for U-2 OS cells (AID 1347096). Also: nearly all actives have a fitted effect of over 50% in size. The method, boiled down: (§3)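 Cells (500-1,000/well) in growth media were settled 5 h at 37 degrees C, then given compounds for 48 h. Viability was read as CellTiter-Glo luminescence. Primary runs used MIPE at 11 points (0.78 nM-46 µM) and NPC at 8 points (0.59 nM-46 µM); follow-ups used 11 points.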

The nature of assay [10]: qHTS of pediatric cancer cell lines to identify multiple opportunities for drug repurposing: Primary screen for Saos-2 cells (AID 1347097). Also: nearly all actives have a fitted effect of over 40% in size. Also: potency is read from the fitted curve at half-maximal effect. The method, boiled down:
as §2

The nature of assay [11]: qHTS of pediatric cancer cell lines to identify multiple opportunities for drug repurposing: Primary screen for BT-12 cells (AID 1347101). Also: nearly all actives have a fitted effect of over 25% in size. Also: potency is read from the fitted curve at half-maximal effect. The method, boiled down:
(§4)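 Cells (500-1,000/well) rested 5 h, then received compounds for 48 h; metabolically active cells were measured by CellTiter-Glo luminescence. Final concentrations spanned up to 46 µM (MIPE, 11-point) or 0.59 nM-46 µM (NPC, 8-point) in primary screens, 11-point in follow-ups.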

Assay [12] can be described thus: qHTS of pediatric cancer cell lines to identify multiple opportunities for drug repurposing: Primary screen for Rh18 cells (AID 1347102). Also: nearly all actives have a fitted effect of over 65% in size. Put shortly: as §3
Assay [13] in a line: qHTS of pediatric cancer cell lines to identify multiple opportunities for drug repurposing: Primary screen for OHS-50 cells (AID 1347103). Also: nearly all actives have a fitted effect of over 40% in size. Also: potency is read from the fitted curve at half-maximal effect. Put shortly:
as §4

The nature of assay [14]: qHTS of pediatric cancer cell lines to identify multiple opportunities for drug repurposing: Primary screen for RD cells (AID 1347104). Also: nearly all actives have a fitted effect of over 55% in size. The method, boiled down:
as §2

Assay [15] is described as follows: qHTS of pediatric cancer cell lines to identify multiple opportunities for drug repurposing: Primary screen for MG 63 (6-TG R) cells (AID 1347105). Also: nearly all actives have a fitted effect of over 50% in size. The method, boiled down: as §2
Assay [16] in a line: qHTS of pediatric cancer cell lines to identify multiple opportunities for drug repurposing: Primary screen for control Hh wild type fibroblast cells (AID 1347106).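 Also: series mostly up to about 46 µM; a drop in luminescence marks cytotoxicity and a rise apparent proliferation; nearly all actives have a fitted effect of over 55% in size.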 The method, boiled down:
as §3

Assay [17] can be described thus: qHTS of pediatric cancer cell lines to identify multiple opportunities for drug repurposing: Primary screen for SK-N-SH cells (AID 1347098).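 Also: DMSO served as neutral control and bortezomib at 2.3 µM as positive control; nearly all actives have a fitted effect of over 65% in size.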 The method, boiled down:
as §4

The nature of assay [18]: qHTS of pediatric cancer cell lines to identify multiple opportunities for drug repurposing: Primary screen for NB1643 cells (AID 1347099). Also: nearly all actives have a fitted effect of over 50% in size. The method, boiled down:
as §2

A short description of assay [19]: qHTS of pediatric cancer cell lines to identify multiple opportunities for drug repurposing: Primary screen for LAN-5 cells (AID 1347100). Put shortly:
as §3

Assay [20] in a line: qHTS of pediatric cancer cell lines to identify multiple opportunities for drug repurposing: Primary screen for A673 cells (AID 1347092). Also: nearly all actives have a fitted effect of over 45% in size. Put shortly:
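A673 cells (500-1,000 cells/well in growth media) were pre-incubated 5 h at 37 degrees C, then exposed to compounds for 48 h. Viability was read as CellTiter-Glo luminescence; concentration-response curves came directly from the primary screen.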

With `C[C@]12CC[C@@H]3[C@@H](CCC4=CC(=O)CC[C@@H]43)[C@@H]1CC[C@@H]2OC(=O)CCc1ccccc1`, the Potency entry in assay [1], in [2], in assay [3], in assay [4], in assay [5] and in assay [6] was “inactive” throughout. Moreover, the Potency result in [7], in assay [8], in assay [9], in assay [11], in assay [12] and in assay [13] was “inactive” in each case. Moreover, the Potency entry in [14], in [15] and in [16] was “inactive” each time. Also, the Potency in assay [10] is 18700 nM (active).

On to `NC1CC1c1ccccc1` (stereo not drawn), for which the Potency entry in [1], in [2], in assay [3], in assay [4], in assay [5] and in [6] was “inactive” throughout. For the same compound, the Potency result in assay [7], in assay [8], in [9], in [10], in assay [17] and in assay [18] was “inactive” in each case. For the same compound, the Potency result in [19], in assay [11], in [12], in assay [13], in assay [14] and in assay [15] was “inactive” throughout. In addition, the Potency result in assay [16] was “inactive”.

Turning to `CCCCOC(=O)c1ccccc1C(=O)OCc1ccccc1`, the Potency entry in [1], in assay [2], in [3], in [4], in assay [5] and in assay [6] was “inactive” in each case. In addition, the Potency result in [7], in assay [9], in [10], in [17], in assay [18] and in assay [19] was “inactive” in each case. Also, the Potency entry in [11], in [12], in [14], in assay [15] and in assay [16] was “inactive” throughout.

For the compound `CCN1C[C@]2(OC(=O)c3ccccc3NC(C)=O)CC[C@H](OC)[C@@]34[C@H]5CC6[C@@H](OC)C[C@](O)(C(C[C@@H]23)[C@@H]14)[C@@]5(O)[C@@H]6OC`, the Potency entry in assay [1], in assay [2], in assay [3], in assay [4], in assay [5] and in assay [20] was “inactive” in each case. Moreover, the Potency result in assay [7], in assay [8], in [9], in [10], in assay [19] and in assay [11] was “inactive” in each case. For the same compound, the Potency entry in assay [12], in assay [14], in assay [15] and in [16] was “inactive” each time.

In the case of `C1=C2CCCN[C@H]2[C@@H]2C[C@H]1[C@@H]1CCCCN1C2`, the Potency result in assay [1], in assay [2], in assay [3], in assay [4], in [5] and in [7] was “inactive” in each case. For the same compound, the Potency entry in assay [9], in assay [10], in assay [17], in assay [19], in assay [11] and in [12] was “inactive” throughout. Also, the Potency result in assay [14], in assay [15] and in [16] was “inactive” each time.

In the case of `CCC(=O)OC1CCC2C3CCC4=CC(=O)CC[C@@]4(C)C3CC[C@]12C` (stereo partly drawn), the Potency result in [1], in assay [2], in [3], in assay [4], in assay [5] and in [7] was “inactive” throughout. For the same compound, the Potency result in assay [9], in [10], in [17], in assay [18], in assay [19] and in [11] was “inactive” each time. Further, the Potency entry in [12], in assay [15] and in [16] was “inactive” each time. Also, the Potency in assay [6] was 9350 nM (active).

In the case of `CC(=O)OCC1=C(C(=O)O)N2C(=O)[C@@H](N)[C@@H]2SC1`, the Potency result in [1], in assay [2], in assay [3], in assay [4], in assay [9] and in assay [12] was “inactive” in each case. In addition, the Potency entry in assay [15] and in [16] was “inactive” each time. The Potency in assay [5] was 2350 nM (active); in assay [6] it was 23500 nM (active); in assay [7], 1220 nM (active); in [10], 935 nM (active); in [11], 1370 nM (active); in [13], 1370 nM (active).

With `CN[C@@H]1Cc2cccc3[nH]c(=O)n(c23)C1`, the Potency entry in assay [1], in assay [2], in assay [3], in assay [4], in assay [5] and in [6] was “inactive” in each case. Besides, the Potency result in assay [7], in [8], in assay [9], in assay [10], in assay [17] and in [18] was “inactive” in each case. For the same compound, the Potency entry in assay [19], in assay [11], in assay [12], in [14], in [15] and in assay [16] was “inactive” in each case.

Consider `COc1ccc2c(c1)[C@]13CCCCC1C(C2)N(C)CC3` (stereo partly drawn), for which the Potency entry in [1], in [2], in [3], in assay [4], in assay [5] and in [20] was “inactive” in each case. In addition, the Potency entry in [7], in assay [8], in assay [9], in assay [10], in [19] and in assay [11] was “inactive” in each case. Also, the Potency result in assay [12], in assay [14], in assay [15] and in [16] was “inactive” throughout.

Take `Nc1ccc(Sc2ccc(N)cc2)cc1`: the Potency entry in assay [1], in [2], in assay [3], in assay [4], in [5] and in assay [6] was “inactive” in each case. Also, the Potency result in assay [7], in [9], in assay [17], in assay [18], in assay [19] and in [11] was “inactive” in each case. Moreover, the Potency entry in [12], in assay [13], in assay [15] and in [16] was “inactive” in each case.

Take `CN(C)[C@@H]1C(=O)C(C(N)=O)=C(O)[C@@]2(O)C(=O)C3=C(O)c4c(O)cccc4[C@@](C)(O)[C@H]3[C@H](O)[C@@H]12`: the Potency entry in assay [1], in assay [2], in [3], in assay [4], in assay [5] and in assay [6] was “inactive” throughout. Besides, the Potency entry in assay [7], in assay [8], in assay [9], in assay [10], in assay [18] and in [19] was “inactive” throughout. Also, the Potency result in assay [11], in [12], in [13], in assay [15] and in [16] was “inactive” throughout.

Take `C[C@]12CC[C@H]3[C@@H](CCC4=CC(=O)CC[C@@]43C)[C@H]1CC[C@H]2O`: the Potency entry in [1], in [2], in assay [3], in [4], in [5] and in assay [6] was “inactive” in each case. For the same compound, the Potency entry in [8], in [9], in assay [10], in [17], in assay [18] and in [19] was “inactive” in each case. The Potency result in [11], in [12], in assay [15] and in assay [16] was “inactive” in each case.

In the case of `O=C1C(I)=CC(=C(c2cc(I)c(O)c(I)c2)c2ccccc2C(=O)O)C=C1I`, the Potency result in assay [1], in assay [2], in [3], in assay [4], in assay [5] and in assay [7] was “inactive” in each case. The Potency entry in assay [8], in [9], in [10], in assay [17], in assay [19] and in assay [11] was “inactive” each time. The Potency entry in [12], in assay [13], in [14], in [15] and in assay [16] was “inactive” each time.
